Results from PubChem BioAssay AID686979 (National Center for Advancing Translational Sciences (NCATS), 2013).
The campaign covered roughly 420,000 compounds. About 50,000 (12%) were called active. Entries that show only a call come without a potency. Roughly 26% stayed inconclusive and do not appear here. Calls come from the whole dose curve; as a rule, active = well fitted inhibition curve with a large enough effect; inconclusive = small, poorly fitted or top-dose-only effect; inactive = flat fitted curve, though single readings scatter. Many of the other results were omitted from the sample, so actives are more common in it than they were.

test: qHTS for Inhibitors of human tyrosyl-DNA phosphodiesterase 1 (TDP1): qHTS in cells in presence of CPT; conditions: chicken DT40 Tdp1-/-;hTDP1 cells + 20 nM CPT, ATP luminescence, 48 h; series mostly up to 46.2 µM; note: nearly all actives have a fitted effect of over 55% in size
How it was run: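 Chicken DT40 Tdp1-/- cells stably complemented with human TDP1 were seeded at 400 cells/well in medium containing 20 nM camptothecin, exposed to pin-transferred compounds, and grown at 37 °C for at least 48 hr. Viability was read as ATP luminescence.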
Potency is the fitted concentration of half-maximal effect.

Row | SMILES | Potency
1 | C[C@H](CO)N1C[C@H](C)[C@@H](CN(C)C(=O)NC2CCCCC2)Oc2ccc(NC(=O)c3ccncc3)cc2C1=O | inactive
2 | CNC(=S)N/N=C/c1cn(Cc2ccc(C)cc2)c2ccccc12 | 18.4 µM (active)
3 | O=C(CN1CCN(S(=O)(=O)c2ccc(F)cc2)CC1)NC1CC1 | inactive
4 | CCCNC(=O)C1(C)CCCN(C(=O)c2cccc(OC(C)=O)c2C)C1 (stereo unspecified) | inactive
5 | CC(C)OC(=O)CN1C(=O)C(=O)c2ccccc21 | 13 µM (active)
6 | C=CCn1c(COc2cccc3cccnc23)nnc1SCC(=O)OC | inactive
7 | Cc1cc(C)n(CCC(=O)N2CCN(S(=O)(=O)c3ccc(C)c(C)c3)CC2)n1 | inactive
8 | O=C(C1CC1)N1CCc2cc(Br)cc(S(=O)(=O)N3CCN(c4ccccc4F)CC3)c21 | inactive
9 | Cc1noc(C)c1NC(=O)Nc1ccc2c(c1)C(=O)N([C@H](C)CO)C[C@H](C)[C@@H](CN(C)C(=O)Nc1ccc(C(F)(F)F)cc1)O2 | inactive
10 | COc1ccc(Br)cc1S(=O)(=O)N1CCN=C1C | inactive
11 | CC(=O)Nc1cccc([N+](=O)[O-])c1 | inactive
12 | Cn1c(=O)c(-c2ccccc2)nc2cnc(N3CCNCC3)nc21 | inactive
13 | CS(=O)(=O)N1CCCCC1c1cc(C(=O)NCc2ccccc2)no1 (stereo unspecified) | inactive
14 | Cc1noc(C)c1S(=O)(=O)N(CC(=O)Nc1ccc2c(c1)OCCO2)c1ccc(C(C)C)cc1 | 20.6 µM (active)
15 | CNc1ccc(-c2nc(-c3ccccc3C)no2)cc1[N+](=O)[O-] | inactive
16 | Cc1ccc(SCC2=NNC(=O)C2)cc1 | inactive
17 | O=C(N/N=C/c1ccc(Cl)c(Cl)c1)c1ccc2nc[nH]c2c1 | inactive
18 | Cc1cn(C)c(=O)n(C)c1=O | inactive
19 | O=C(Cc1ccccc1)n1nc(-c2ccccc2)nc1NCc1ccco1 | inactive
20 | CCCS(=O)(=O)N1CCC(n2c(C(F)(F)F)nc3cccnc32)CC1 | 3.66 µM (active)
21 | COc1ccc(C)cc1Nc1n[n+](-c2ccccc2)c(-c2cccc(Cl)c2Cl)s1 | 13 µM (active)
22 | COCCNC(=O)CCCN1C(=O)c2ccccc2Sc2ncccc21 | inactive
23 | CCCCN(CC)C(=O)c1ccccc1Oc1ccccc1 | 20.6 µM (active)
24 | C/C(=N/OC(=O)c1cccc(C(F)(F)F)c1)c1cnccn1 | inactive
25 | CC(C)C(=O)Nc1ccc2c(c1)oc1ccccc12 | inactive
26 | COc1ccc(N=Nc2ccc(O)c(P(=O)(c3ccccc3)c3ccccc3)c2)cc1 | inactive

Row | SMILES | Potency
27 | Cc1cc(C)n(CCNCc2c(C(=O)N3C[C@@H](C)O[C@@H](C)C3)nc3ccc(Cl)cn23)n1 | inactive
28 | CCC(=O)c1ccc(OCC(=O)Nc2ccc(N3CCCCC3)cc2)cc1 | inactive
29 | CN(c1ccccc1)c1nc(N)c([N+](=O)[O-])c(NCc2ccco2)n1 | inactive
30 | CC(C)(C)OC(=O)N(Cc1ccco1)S(=O)(=O)c1ccccc1Br | inactive
31 | COc1ccc(-n2c(=O)[nH]c3cc(C(=O)NCCc4ccc(OC)c(OC)c4)ccc3c2=O)c(OC)c1 | inactive
32 | Brc1cc(Br)c(Oc2cc(Br)c(Br)cc2Br)cc1Br | inactive
33 | Cc1cccc(NC(=O)CSC(N)=O)c1C | 25.9 µM (active)
34 | O=C(CSc1nnc(Cn2cnc3ccccc32)o1)c1ccccc1 | 11.6 µM (active)
35 | CCn1c2ccccc2c2nnc(N3CCN(c4cc(C)ccc4C)CC3)nc21 | inactive
36 | CC(=O)OCC(=O)C1(O)CCC2C3CC(C)C4=CC(=O)CCC4(C)C3C(O)CC21C (stereo unspecified) | inactive
37 | COc1cccc(C(=O)Oc2cc(C)[nH]c(=O)c2[N+](=O)[O-])c1 | inactive
38 | COC(=O)c1ccc(CSc2nnc(NC(C)C)s2)cc1 | inactive
39 | Cc1ccc(OC(=O)CCC(=O)Nc2ccc(Br)cc2)cc1 | inactive
40 | O=C(Nc1ccc(F)cc1)C(=O)c1cn(CC(=O)N2CCOCC2)c2ccccc12 | inactive
41 | Cc1nnc(SC(C)C(=O)c2c[nH]c3ccccc23)n1C1CC1 (stereo unspecified) | inactive
42 | CC(C)C1Cc2[nH][nH]c(=O)c2C(c2ccc(Cl)cc2)O1 (stereo unspecified) | inactive
43 | CCOC(=O)Nc1ccc2c(c1)N(C(=O)CCN1CCN(CCO)CC1)c1ccccc1CC2 | inactive
44 | CCOC(=O)N1CCN(Cc2nc(N)nc(Nc3ccc(C)cc3)n2)CC1 | inactive
45 | CCN(CC)C(=O)[C@H]1C[C@H](CC(=O)NCC23CC4CC(CC(C4)C2)C3)C(=O)N2CCc3c([nH]c4cc(CCC(=O)N(C)C)ccc34)[C@]12C | 20.6 µM (active)
46 | CNC(=O)NC(=O)C(OC(=O)c1cccc(S(=O)(=O)N2CCCCC2)c1)c1ccccc1 (stereo unspecified) | inactive
47 | COc1ccc(/C=C2/C(=O)N(c3ccccc3)N=C2C)c(OC)c1 | inactive
48 | COc1ccccc1NC(=O)c1ccc2nc(N3C(=O)CCC3=O)sc2c1 | inactive
49 | COc1ccc(NC(=O)C2(C)Cc3c(-c4cccc(NC(C)=O)c4)ccnc3O2)cc1 (stereo unspecified) | 1.64 µM (active)
50 | Cn1c(=O)c2sccc2n(Cc2ccc(Br)cc2)c1=O | inactive
51 | Cc1ccc(-c2c3c(=O)n(C)c(=O)n(C)c3cn2-c2ccccc2O)cc1 | inactive
52 | O=C(O)CSCC(=O)Nc1cccc(C(F)(F)F)c1 | inactive

Row | SMILES | Potency
53 | CC(Nc1nc(C(F)(F)F)nc2ccccc12)c1cccs1 (stereo unspecified) | 16.4 µM (active)
54 | Cc1csc(=O)n1CCC(=O)OCC(=O)NNC(=O)c1ccc(Br)cc1 | inactive
55 | O=C(CN1CCCCCC1)NCCN1C(=O)S/C(=C\c2ccccc2Cl)C1=O | inactive
56 | Cc1ccccc1CSCCNC(=O)C1CCN(S(=O)(=O)Cc2ccccc2)CC1 | inactive
57 | CCCNC(=O)C1CC(=O)N(c2ccc(OCc3ccccc3)cc2)C1 (stereo unspecified) | inactive
58 | CCCCCc1ccc(-c2ccc(C(=O)O)cc2)nc1 | inactive
59 | COc1ccc(NC(=O)C(=O)NCc2ccco2)cc1 | inactive
60 | Cc1nc(C)c(-c2csc(NCCc3ccccc3)n2)s1 | 14.6 µM (active)
61 | O=C(OCC1OC(Oc2ccc(O)cc2)C(O)C(O)C1O)c1ccccc1 (stereo unspecified) | inactive
62 | CN1C(=O)/C(=C\c2cc(Br)cs2)c2ccccc21 | inactive
63 | COCCSc1nnc(NC(=O)CCS(=O)(=O)Cc2ccccc2)s1 | inactive
64 | Oc1ccc(Cl)cc1/C=N/c1nc2ccccc2[nH]1 | inactive
65 | O=C(Nc1ccc2c(c1)OCCO2)C1CCCC1 | inactive
66 | Cc1ccc(C(=O)Nc2cccc3ncccc23)cc1[N+](=O)[O-] | inactive
67 | CC1=C(C(=O)N(C)C)CC(CC(=O)NCCc2ccccn2)C(=O)N1CCC1=CCCCC1 (stereo unspecified) | inactive
68 | O=C(NN=CC=Cc1ccccc1)C(O)C(O)C(=O)NN=CC=Cc1ccccc1 (stereo unspecified) | inactive
69 | CN(NC(=O)c1ccccc1F)c1nc(C(F)(F)F)nc2ccccc12 | 0.206 µM (active)
70 | N#C/C(=C\c1ccc(O)c(O)c1)C(N)=O | inactive
71 | CCOc1cc(NC(=O)Nc2ccccc2)c(OCC)cc1NC(=O)CC | inactive
72 | O=C(COC(=O)Cc1ccccc1F)NNC(=O)c1ccc(Cl)cc1 | inactive
73 | COc1cccc(-c2nn(C)c3sc(C(=O)N4CCN(c5ccccc5)CC4)cc23)c1 | 23.1 µM (active)
74 | COC(=O)C(C)Oc1ccc2c(-c3cccc([N+](=O)[O-])c3)cc(=O)oc2c1 (stereo unspecified) | inactive
75 | Cc1cccc2sc(N(CCCN(C)C)C(=O)CCS(=O)(=O)c3ccccc3)nc12 | 1.84 µM (active)
76 | O=C(NCCS(=O)(=O)N1CCN(c2ccccc2)CC1)c1ccco1 | inactive
77 | O=C(Nn1cnnc1)c1ccc([N+](=O)[O-])cc1 | inactive
78 | O=C(COc1ccccc1O)NC1CCCC1 | inactive

Row | SMILES | Potency
79 | Cc1ccc(-c2noc(CSc3nnc(-c4cccs4)n3C)n2)cc1 | inactive
80 | COc1ccc(C2=NN(C(=O)c3cccnc3)C(c3ccccc3)C2)cc1 (stereo unspecified) | inactive
81 | Cc1ccc(/C=N/NC(=O)CNC(=O)COc2ccccc2)o1 | inactive
82 | O=C(c1ccco1)N1CCN(CCOc2ccccc2)CC1 | inactive
83 | CN(CCOc1ccccc1)C(=O)c1cc(-c2ccco2)nc2ccccc12 | 18.4 µM (active)
84 | O=C(COc1ccc(Cl)cc1)Nc1ccc(-c2nc3cc(Cl)ccc3o2)c(O)c1 | inactive
85 | O=C1c2ccccc2C(=O)N1CCCCCCN1C(=O)c2ccccc2C1=O | inactive
86 | Cc1cc(NC(=O)c2cc3ccccc3o2)no1 | inactive
87 | Cc1noc(C)c1NC(=O)Nc1cccc2c1O[C@H](CN(C)C(=O)Nc1ccccc1)[C@@H](C)CN([C@H](C)CO)C2=O | inactive
88 | COc1ccccc1N1CCN(C(=O)c2cc(=O)c3cc(C)ccc3o2)CC1 | 14.6 µM (active)
89 | Cc1ccc(F)cc1S(=O)(=O)Nc1cccc(C(=O)N2CCCC(C(N)=O)C2)c1 (stereo unspecified) | inactive
90 | Cc1nn(C(C)C(=O)N2CCOCC2)c(=O)c2nn(-c3ccccc3)c(C)c12 (stereo unspecified) | inactive
91 | CCCCc1ccc(NC(=S)NCCCN2CCOCC2)cc1 | inactive
92 | Cc1ccc(N(Cc2cc3ccccc3[nH]c2=O)C(=O)c2cccs2)cc1 | inactive
93 | COc1ccc(S(=O)(=O)N2CCC(C(=O)N3CCCC3)CC2)cc1C | inactive
94 | CC(C)(C)Nc1c(N)c(=O)oc2ccccc12 | inactive
95 | CCc1nc2ccc(C(=O)N(C)CCN(C)C)cn2c1N(CC)CCOC | inactive
96 | CCCCN(C=O)c1c(CC)nc2c(OCc3ccccc3C(=O)OC)cccn12 | 13 µM (active)
97 | O=c1c2c(-c3ccccc3)ccnc2[nH]n1-c1ccccc1 | inactive
98 | CC1(C)CN(Cc2cccnc2)C(=O)[C@H]1CC(=O)Nc1ccc(Br)cc1 | inactive
99 | O=C(c1cccc(Br)c1)N1CCN(C2=NS(=O)(=O)c3ccccc32)CC1 | inactive
100 | Cc1ccc(S(=O)(=O)c2nnn3c2nc(N2CCN(c4ccccn4)CC2)c2ccccc23)cc1 | inactive
101 | CCOCCCN1C(=O)CN(C2CCCCC2)C(=O)C1c1ccc(OCC)c(OC)c1 (stereo unspecified) | inactive
